MEKK2wt PB1 HTS: raises or lowers MEK5 binding to wildtype human MEKK2 PB1 domain. 1.1% of 290,000 active. Q9Y2U5. binding response (% of control), % at 10 µM. bead flow cytometry, Alexa488-MEK5 binding to MEKK2 WT; actives lie on both sides; in the data active = binding response below about 67% or above about 130%; inconclusive = no clear call, values can overlap the other calls; inactive = in between
MEKK2mut PB1 HTS: signal of MEK5 binding to mutant human MEKK2 PB1 domain. AID 1530. percent response, % at 10 µM. bead flow cytometry, Alexa488-MEK5 binding to MEKK2 mutant. 0.35% of 290,000 active; in the data active = percent response above about 24%, passing the limit was not always enough
MEKK3 PB1 HTS: raises or lowers MEK5 binding to the human MEKK3 PB1 domain; Q99759; 1.4% of 290,000 active; binding response (% of control), % at 10 µM; AID 1529; bead-based flow cytometry, Alexa488-MEK5 binding to MEKK3; actives lie on both sides; 0 = blocked by unlabeled MEK5, 100 = vehicle;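 active = binding response more than 3 SD above or below the average of its plate-row segment, actives on both sides; inconclusive = wells at one plate position flagged as instrument error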;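 also: Alexa488 bead fluorescence after subtracting the streptavidin-only scavenger bead signal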
Target sequence (Q99759 whole entry, looked up, the tested form may be a part): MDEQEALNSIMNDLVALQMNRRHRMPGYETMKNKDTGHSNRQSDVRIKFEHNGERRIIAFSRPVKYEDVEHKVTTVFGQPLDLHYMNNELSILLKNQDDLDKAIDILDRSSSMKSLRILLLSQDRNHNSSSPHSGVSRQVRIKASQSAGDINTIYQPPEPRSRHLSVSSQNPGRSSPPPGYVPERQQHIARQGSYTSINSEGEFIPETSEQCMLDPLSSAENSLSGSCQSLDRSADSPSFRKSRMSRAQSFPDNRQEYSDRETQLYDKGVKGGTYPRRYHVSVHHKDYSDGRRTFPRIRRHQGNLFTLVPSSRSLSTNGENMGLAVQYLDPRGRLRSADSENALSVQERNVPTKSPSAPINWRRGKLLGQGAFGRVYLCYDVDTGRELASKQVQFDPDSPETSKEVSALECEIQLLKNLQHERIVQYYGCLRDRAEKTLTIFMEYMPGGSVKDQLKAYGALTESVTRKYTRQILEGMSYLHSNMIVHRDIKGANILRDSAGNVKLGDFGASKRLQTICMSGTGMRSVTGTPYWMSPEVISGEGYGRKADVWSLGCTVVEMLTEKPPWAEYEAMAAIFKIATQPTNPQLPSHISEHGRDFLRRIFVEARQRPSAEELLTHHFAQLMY
UBC13 polyUb: blocks human UBC13 polyubiquitin chain formation; P61088; TR-FRET; inhibition, % at 20 µM; 0.47% of 330,000 active; in the data active = inhibition above about 45%, passing the limit was not always enough; inconclusive = no clear call, values can overlap the other calls
MEKK2wt confirm: raises or lowers MEK5 binding to wildtype human MEKK2, retest. binding response (% of control), % at 10 µM. shares compounds with MEKK3 PB1 HTS. bead flow cytometry, Alexa488-MEK5 binding to MEKK2 WT; actives lie on both sides. 2.4% of 5,900 active; in the data active = binding response below about 16% or above about 210%; inactive = in between
MEKK2mut confirm: signal of MEK5 binding to mutant human MEKK2, retest; shares compounds with MEKK3 PB1 HTS; bead flow cytometry, Alexa488-MEK5 binding to MEKK2 mutant; percent response, % at 10 µM; 2% of 5,900 active; AID 1893; in the data active = percent response mostly above about 71%, no sharp cut-off; inactive = mostly below about 38%;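 also: higher means compound restores mutant binding toward wildtype level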
MEKK3 confirm: MEKK3-MEK5 PB1 inhibition, single concentration confirmation; shares compounds with MEKK3 PB1 HTS; bead flow cytometry, Alexa488-MEK5 binding to MEKK3; active compounds read low; binding response (% of control), % at 10 µM; 1.8% of 5,900 active; AID 1894;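 active = binding response below 72% of control, or above a set upper limit, though filed actives all read lower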;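 also: lower values mean stronger disruption of MEK5 binding to MEKK3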
A number is an active result; – = inactive; ? = inconclusive; · = no result shown; [ ] = remark or other dose. A selection: hits, their analogues and other compounds. The true share with any hit is near 2.3%.

SMILES	MEKK2wt PB1 HTS	MEKK2mut PB1 HTS	MEKK3 PB1 HTS	UBC13 polyUb	MEKK2wt confirm	MEKK2mut confirm	MEKK3 confirm
C=CCN(CC=C)C(=S)NC(=O)c1ccc(C)c(Br)c1	–	–	–	–	·	·	·
COc1ccc(OC)c(/C=N/NC(=O)Cn2ccnc2C)c1	–	–	–	–	·	·	·
CCN(CC)S(=O)(=O)c1ccc(Cl)c(C(=O)OC2CC(C)OC2=O)c1 (centres undefined)	–	–	–	–	·	·	·
CN(C)CCCN(C(=O)CCOc1ccccc1)c1nc2ccc(F)cc2s1	143	–	–	·	–	–	–
C=CCN(c1ccccc1OC)S(=O)(=O)c1cccc(C(=O)OCC(=O)c2c[nH]c3ccccc23)c1	–	–	138	–	–	–	–
Cc1ccc(NS(=O)(=O)c2ccc(-c3csc(C)n3)s2)c(C)c1	–	–	–	–	·	·	·
Cc1ccc(C(C)C)c(OCCNCc2ccccc2)c1	134.0	–	–	–	–	–	–
CCc1ccc2nc(N(CCCN(C)C)C(=O)c3ccc(S(=O)(=O)N(C)C4CCCCC4)cc3)sc2c1	210.0	51.0	–	47.6	–	–	–
COc1cc2cc(CCCOC(=O)c3ccc(C(F)(F)F)cc3)oc(=O)c2cc1OC	·	·	·	–	·	·	·
Cc1cc(Cl)c(S(=O)(=O)N2CCCCCC2)cc1OCC(=O)NC1CCCCC1	–	–	–	–	·	·	·
COC(=O)c1cccc(N(C(=O)c2cnccn2)C(C(=O)NC2CCCCC2)c2cn(C)nc2C)c1 (centres undefined)	–	–	46[inhibitor]	–	–	–	–
COc1ccc(Nc2nc(N)nc(CSCCO)n2)cc1	135	–	–	–	–	–	–
CC(C)NC(=O)C(=O)NNC(=O)C12CC3CC(CC(C3)C1)C2	–	24	–	–	–	–	–
CCN(CC)CCNC(=O)c1ccc(NC(=O)c2ccc(F)cc2)cc1	–	–	–	–	·	·	·
COc1ccc(C2CC(c3ccccc3)=NN2C(=O)CN2CCN(Cc3ccccc3)CC2)cc1 (centres undefined)	–	–	–	–	·	·	·
O=C(Nc1ccc2c(c1)nc1n2CCN(Cc2ccccc2)C1)c1cccs1	3.0[inhibitor]	–	–	–	–	–	–
CCOC(=O)C1(CCOC)CCN(C(C)CCc2ccc(OC)cc2)CC1 (centres undefined)	–	–	–	–	·	·	·
CC(=O)Nc1ccc(Nc2ncnc(N)c2[N+](=O)[O-])cc1	–	–	–	–	·	·	·
COc1ccc(C2/C=C\CN(C(=O)C3CCCC3)[C@H](Cc3ccccc3)C(=O)N2Cc2ccc(F)cc2)cc1 (some centres undefined)	151	–	133	–	–	–	–
CCN(CC)CCN(C(=O)c1ccc(Br)s1)c1nc2cc3c(cc2s1)OCO3	–	–	–	–	·	·	·
COC(=O)c1ccc(NS(=O)(=O)N(C)C)cc1	–	–	–	–	·	·	·
Cc1occc1-c1nnc(SCC(=O)Nc2ccccc2)n1Cc1ccccc1	–	–	–	–	·	·	·
CC12CC3CC(C)(C1)CC(Nc1nc(N4CCOCC4)nc4ccccc14)(C3)C2	151	–	–	–	–	–	–
NC(=O)c1ccc(-n2nnnc2Oc2ccccc2)cc1	–	–	81[inhibitor]	–	–	–	–
CCC1Oc2ccc(C)cc2N(CC(=O)NCCN2CCCCCC2)C1=O (centres undefined)	137.0	–	–	–	–	–	–
SMILES	MEKK2wt PB1 HTS	MEKK2mut PB1 HTS	MEKK3 PB1 HTS	UBC13 polyUb	MEKK2wt confirm	MEKK2mut confirm	MEKK3 confirm
Cn1nc(C(=O)NCC2CCCO2)c2ccccc2c1=O (centres undefined)	–	–	82[inhibitor]	–	–	–	–
CC1(OC(=O)CCc2ccccc2)C(=O)C=C2C=C(c3ccc(C#N)cc3)N(C3CC3)C=C2C1=O (centres undefined)	140.0	–	–	–	–	–	–
COc1cc2cc(CCCOC(=O)c3ccc4c(c3)OCO4)oc(=O)c2cc1OC	·	·	·	–	·	·	·
O=Cc1cnc(N2CCN(Cc3ccccc3)CC2)s1	–	–	68[inhibitor]	–	–	–	–
O=C(Nc1cccnc1)c1cc(F)c(F)cc1Cl	1.0[inhibitor]	–	1.0[inhibitor]	–	–	–	–
CN(C)C(=O)/C(C#N)=C\c1cc(Br)c(Sc2ccc(Cl)cc2)o1	–	–	132	·	–	–	–
Fc1ccc(-c2cc3nc(-c4ccccc4)cc(N4CCN(CCN5CCOCC5)CC4)n3n2)cc1	–	–	–	·	·	·	·
OC(CN1CCNCC1)Cn1ccc2ccccc21 (centres undefined)	–	35.0	–	–	–	–	–
Cc1ccc(S(=O)(=O)N2C=CC(C(F)(F)F)=NCC2)cc1	1.0[inhibitor]	–	1.0[inhibitor]	–	–	–	–
Cc1ccc(C)c(Nc2nc3c(S(=O)(=O)c4ccccc4)nnn3c3ccccc23)c1	–	–	–	–	·	·	·
O=C(CSCC(=O)NC1CCCC1)Nc1ccccc1	–	–	128	–	–	–	–
O=C(/C(=N/N=C/c1ccc(O)c(O)c1O)c1ccccc1)c1ccccc1	–	–	136.0	–	–	–	–
Cc1ccc(OCC(O)CNC2CCCC2)c(C)c1 (centres undefined)	–	–	–	–	·	·	·
CCC[C@@H]1C[C@@H](C(=O)N[C@@H](C2O[C@H](SC)[C@H](O)[C@@H](O)[C@H]2O)[C@H](C)Cl)N(C)C1 (some centres undefined)	–	–	50.0[inhibitor]	–	–	–	–
COc1ccc(CCNCC2C(Oc3ccc(Cl)cc3)C(=O)N2c2ccccc2C)cc1OC (centres undefined)	155	–	–	–	–	–	–
Cc1n[nH]c(C)c1Sc1ccccc1[N+](=O)[O-]	–	–	57.0[inhibitor]	–	–	–	–
CC(NC(=O)COC(=O)CCc1ccccc1)c1ccccc1 (centres undefined)	–	–	–	–	·	·	·
NS(=O)(=O)c1ccc(Nc2ncccc2[N+](=O)[O-])cc1	0.0[inhibitor]	–	1.0[inhibitor]	–	–	–	–
Cc1cc(F)ccc1NC(=O)Cn1c(C)csc1=O	·	·	·	–	·	·	·
CCOC(=O)Nc1nc2ccccc2s1	–	–	–	–	·	·	·
Cc1ccc2c(Cl)c(C)c(N3CCCCC3)nc2n1	–	–	131	–	–	–	–
Cc1onc(-c2ccccc2)c1C(=O)Nc1sc2c(c1C(N)=O)CCC2	2.0[inhibitor]	–	2.0[inhibitor]	–	–	–	–
COc1ccccc1NCc1nnc(-c2ccccc2)o1	–	–	–	–	·	·	·
COc1cccc(C(C(=O)NCc2ccco2)N(C(=O)Cn2nnc3ccccc32)C2CC2)c1OC (centres undefined)	–	–	82.0[inhibitor]	–	–	–	–
N#CC1(C#N)C(c2ccccc2)OC23CCCCC2C1(C#N)C(=N)O3 (centres undefined)	–	–	140	–	–	–	–

Source: PubChem (several laboratories)
